# From PubChem BioAssay (NCATS)
# Inconclusive results are not listed. Entries that show only a call come without a potency. Unmarked numbers belong to inactive results. Activity calls are given as the source filed them. Calls follow the shape of the dose curve; as a rule, active = well fitted inhibition curve with a large enough effect; inconclusive = small, poorly fitted or top-dose-only effect; inactive = flat fitted curve, though single readings scatter.
# Tests used:
# W2 = assay: qHTS profiling for inhibitors of Plasmodium falciparum proliferation (AID 504749); also: potency is read from the fitted curve at half-maximal effect; settings: P. falciparum in erythrocytes, SYBR Green DNA, 72 h; series mostly up to 28.7 µM
# Method in brief: (§1)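 P. falciparum-infected erythrocytes (0.3% parasitemia, 2.5% hematocrit) incubated with compound 72 h at 37 C, 5% CO2. Parasite DNA detected by SYBR Green after lysis, overnight at room temperature; normalised to 0.29 uM artemisinin and DMSO.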
# CRL-7250 = normal cell line; assay: Cytotoxic Profiling of Annotated Libraries Using Quantitative High-Throughput Screening (AID 1296008); settings: Five cell lines viability, CellTiter-Glo ATP luminescence, 48-72 h; active compounds read low
# Method in brief: (§2)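 Cells exposed to compounds for 48 or 72 hr at 37 degrees Celsius. Viability read as ATP-coupled luminescence with CellTiter-Glo after 10 min at room temperature.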
# HEK293 = assay: as above; settings: Five cell lines viability, CellTiter-Glo ATP luminescence, 48-72 h; active compounds read low
# Method in brief: as §2
# HaCat [1] = assay: as above; settings: Five cell lines viability, CellTiter-Glo ATP luminescence, 48-72 h; active compounds read low
# Method in brief: as §2
# KB-3-1 = assay: as above; settings: Five cell lines viability, CellTiter-Glo ATP luminescence, 48-72 h, active compounds read low
# Method in brief: as §2
# NIH3T3 [2] = assay: as above; settings: Five cell lines viability, CellTiter-Glo ATP luminescence, 48-72 h; active compounds read low
# Method in brief: as §2
# HACAT [3] = assay: qHTS assay to identify novel small-molecules to repurpose for Merkel cell carcinoma treatment (AID 1296009); settings: MCC and control cell lines, CellTiter-Glo viability, 72 h; at 44.8 µM (top of the series) unless noted
# Method in brief: (§3)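 Cells were treated for 72 hr at 37 degree celsius with compounds in 8- or 11-point dose response. Viability was read by CellTiter-Glo luminescence, normalized to no-cell (cytotoxicity) and DMSO controls.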
# MCC-13 = assay: as above; settings: MCC and control cell lines, CellTiter-Glo viability, 72 h; series mostly up to 46 µM
# Method in brief: as §3
# MCC-26 = assay: as above; settings: MCC and control cell lines, CellTiter-Glo viability, 72 h; series mostly up to 46 µM
# Method in brief: as §3
# MKL-1 = assay: as above; settings: MCC and control cell lines, CellTiter-Glo viability, 72 h; series mostly up to 46 µM
# Method in brief: as §3
# MKL-2 = assay: as above; settings: MCC and control cell lines, CellTiter-Glo viability, 72 h; series mostly up to 46 µM
# Method in brief: as §3
# NIH3T3 [4] = assay: as above; settings: MCC and control cell lines, CellTiter-Glo viability, 72 h; at 44.8 µM (top of the series) unless noted
# Method in brief: as §3
# UISO = assay: as above; settings: MCC and control cell lines, CellTiter-Glo viability, 72 h; series mostly up to 46 µM
# Method in brief: as §3
# WaGa = assay: as above; settings: MCC and control cell lines, CellTiter-Glo viability, 72 h; series mostly up to 46 µM
# Method in brief: as §3
# PC49 = assay: qHTS profiling for inhibitors of Plasmodium falciparum proliferation (AID 504749); also: potency is read from the fitted curve at half-maximal effect; settings: P. falciparum in erythrocytes, SYBR Green DNA, 72 h; series mostly up to 28.7 µM
# Method in brief: as §1
# SC27B = assay: as above; settings: P. falciparum in erythrocytes, SYBR Green DNA, 72 h; series mostly up to 28.7 µM
# Method in brief: as §1
# TAB109 = assay: as above; settings: P. falciparum in erythrocytes, SYBR Green DNA, 72 h; series mostly up to 28.7 µM
# Method in brief: as §1
# TAB113 = assay: as above; settings: P. falciparum in erythrocytes, SYBR Green DNA, 72 h; series mostly up to 28.7 µM
# Method in brief: as §1
# TAB165 = assay: as above; settings: P. falciparum in erythrocytes, SYBR Green DNA, 72 h; series mostly up to 28.7 µM
# Method in brief: as §1
# Also: nearly all actives have a fitted effect of over 60% in size.
smiles,measurement,setting,value
CC(CN(C)C)C(C)(O)Cc1ccc(Cl)cc1 (stereo not drawn),Potency,W2,2.39 µM (active)
same,outcome,CRL-7250,inactive
same,max response,HEK293,3.34%
same,outcome,HaCat [1],inactive
same,max response,KB-3-1,6.05%
same,outcome,NIH3T3 [2],inactive
same,outcome,HACAT [3],inactive
same,outcome,MCC-13,inactive
same,outcome,MCC-26,inactive
same,outcome,MKL-1,inactive
same,outcome,MKL-2,inactive
same,outcome,NIH3T3 [4],inactive
same,outcome,UISO,inactive
same,outcome,WaGa,inactive
COCC(=O)Nc1c(I)c(C(=O)NCC(O)CO)c(I)c(C(=O)N(C)CC(O)CO)c1I (stereo not drawn),max response,CRL-7250,-2.09%
same,max response,HEK293,-5.16%
same,outcome,HaCat [1],inactive
same,max response,KB-3-1,11.7%
same,max response,NIH3T3 [2],1.05%
same,outcome,HACAT [3],inactive
same,outcome,MCC-13,inactive
same,outcome,MCC-26,inactive
same,outcome,MKL-1,inactive
same,outcome,MKL-2,inactive
same,outcome,UISO,inactive
same,outcome,WaGa,inactive
CC[C@H](C)[C@H](N)C(=O)O,max response,CRL-7250,-1.3%
same,max response,HEK293,-2.12%
same,outcome,HaCat [1],inactive
same,max response,KB-3-1,-15.9%
same,max response,NIH3T3 [2],-5.18%
same,outcome,HACAT [3],inactive
same,outcome,MCC-13,inactive
same,outcome,MCC-26,inactive
same,outcome,MKL-1,inactive
same,outcome,MKL-2,inactive
same,outcome,UISO,inactive
same,outcome,WaGa,inactive
Cc1ccc2c(c1)c1c3n2CCNC3CCC1 (stereo not drawn),max response,CRL-7250,-2.33%
same,max response,HEK293,-1.48%
same,outcome,HaCat [1],inactive
same,max response,KB-3-1,-0.231%
same,max response,NIH3T3 [2],-0.828%
same,outcome,HACAT [3],inactive
same,outcome,MCC-13,inactive
same,outcome,MCC-26,inactive
same,outcome,MKL-1,inactive
same,outcome,MKL-2,inactive
same,outcome,UISO,inactive
same,outcome,WaGa,inactive
NC(N)=NS(=O)(=O)c1ccc(N)cc1,Potency,PC49,inactive
same,Potency,SC27B,inactive
same,Potency,TAB109,inactive
same,Potency,TAB113,inactive
same,Potency,TAB165,inactive
same,Potency,W2,inactive
same,outcome,CRL-7250,inactive
same,max response,HEK293,-6.28%
same,outcome,HaCat [1],inactive
same,max response,KB-3-1,15.5%
same,outcome,NIH3T3 [2],inactive
same,outcome,HACAT [3],inactive
same,outcome,MCC-13,inactive
same,outcome,MCC-26,inactive
same,outcome,MKL-1,inactive
same,outcome,MKL-2,inactive
same,outcome,NIH3T3 [4],inactive
same,outcome,UISO,inactive
same,outcome,WaGa,inactive
CCCNC(C)(C)COC(=O)c1ccccc1,Potency,PC49,inactive
same,Potency,SC27B,inactive
same,Potency,TAB109,inactive
same,Potency,TAB113,inactive
same,Potency,TAB165,inactive
same,max response,CRL-7250,-0.75%
same,max response,HEK293,3.12%
same,outcome,HaCat [1],inactive
same,max response,KB-3-1,0.448%
same,max response,NIH3T3 [2],4.95%
same,outcome,HACAT [3],inactive
same,outcome,MCC-13,inactive
same,outcome,MCC-26,inactive
same,outcome,MKL-1,inactive
same,outcome,MKL-2,inactive
same,outcome,UISO,inactive
same,outcome,WaGa,inactive
Cn1cc(C(=O)[C@@H]2CCc3nc[nH]c3C2)c2ccccc21,outcome,CRL-7250,inactive
same,max response,HEK293,3.07%
same,outcome,HaCat [1],inactive
same,max response,KB-3-1,-12.7%
same,max response,NIH3T3 [2],-0.574%
same,outcome,HACAT [3],inactive
same,outcome,MCC-13,inactive
same,outcome,MCC-26,inactive
same,outcome,MKL-1,inactive
same,outcome,MKL-2,inactive
same,outcome,UISO,inactive
same,outcome,WaGa,inactive
O=C(/C=C/c1ccc(O)c(O)c1)O[C@@H]1C[C@@](OC(=O)/C=C/c2ccc(O)c(O)c2)(C(=O)O)C[C@@H](O)[C@@H]1O,max response,CRL-7250,-6.43%
same,max response,HEK293,-4.83%
same,outcome,HaCat [1],inactive
same,max response,KB-3-1,-0.0821%
same,max response,NIH3T3 [2],-0.0883%
same,outcome,HACAT [3],inactive
same,outcome,MCC-13,inactive
same,outcome,MCC-26,inactive
same,outcome,MKL-1,inactive
same,outcome,MKL-2,inactive
same,outcome,UISO,inactive
same,outcome,WaGa,inactive
CCOc1ccccc1O[C@H](c1ccccc1)[C@H]1CNCCO1,outcome,CRL-7250,inactive
same,max response,HEK293,2.57%
same,outcome,HaCat [1],inactive
same,max response,KB-3-1,2.06%
same,max response,NIH3T3 [2],1.71%
same,outcome,HACAT [3],inactive
same,outcome,MCC-13,inactive
same,outcome,MCC-26,inactive
same,outcome,MKL-1,inactive
same,outcome,MKL-2,inactive
same,outcome,UISO,inactive
same,outcome,WaGa,inactive
CC(C)(C)NCC(O)COc1cccc2c1CCC(=O)N2 (stereo not drawn),max response,CRL-7250,4.08%
same,max response,HEK293,-0.291%
same,outcome,HaCat [1],inactive
same,max response,KB-3-1,7.08%
same,max response,NIH3T3 [2],3.67%
same,outcome,HACAT [3],inactive
same,outcome,MCC-13,inactive
same,outcome,MCC-26,inactive
same,outcome,MKL-1,inactive
same,outcome,MKL-2,inactive
same,outcome,UISO,inactive
same,outcome,WaGa,inactive
C[C@H]1COc2c(C3(N)CC3)c(F)cc3c(=O)c(C(=O)O)cn1c23,Potency,PC49,inactive
same,Potency,SC27B,inactive
same,Potency,TAB109,inactive
same,Potency,TAB113,inactive
same,Potency,TAB165,inactive
same,max response,CRL-7250,2.54%
same,max response,HEK293,4.33%
same,outcome,HaCat [1],inactive
same,max response,KB-3-1,14.4%
same,max response,NIH3T3 [2],1.93%
same,outcome,HACAT [3],inactive
same,outcome,MCC-13,inactive
same,outcome,MCC-26,inactive
same,outcome,MKL-1,inactive
same,outcome,MKL-2,inactive
same,outcome,UISO,inactive
same,outcome,WaGa,inactive
COc1ccc(C(=O)N2CCN(CC(=O)N3CCOCC3)CC2)cc1,Potency,PC49,inactive
same,Potency,SC27B,inactive
same,Potency,TAB109,inactive
same,Potency,TAB113,inactive
same,Potency,TAB165,inactive
same,Potency,W2,inactive
same,max response,CRL-7250,3.53%
same,max response,HEK293,4.6%
same,outcome,HaCat [1],inactive
same,max response,KB-3-1,5.06%
same,outcome,NIH3T3 [2],inactive
same,outcome,HACAT [3],inactive
same,outcome,MCC-13,inactive
same,outcome,MCC-26,inactive
same,outcome,MKL-1,inactive
same,outcome,MKL-2,inactive
same,outcome,NIH3T3 [4],inactive
same,outcome,UISO,inactive
same,outcome,WaGa,inactive
CC1(c2ccccc2)OC(C(=O)O)=CC1=O (stereo not drawn),max response,CRL-7250,-0.824%
same,max response,HEK293,1.9%
same,outcome,HaCat [1],inactive
same,max response,KB-3-1,17.3%
same,max response,NIH3T3 [2],-3.39%
same,outcome,HACAT [3],inactive
same,outcome,MCC-13,inactive
same,outcome,MCC-26,inactive
same,outcome,MKL-1,inactive
same,outcome,MKL-2,inactive
same,outcome,UISO,inactive
same,outcome,WaGa,inactive
O=S1(=O)OC(c2ccc(O)cc2)(c2ccc(O)cc2)c2ccccc21,Potency,PC49,inactive
same,Potency,SC27B,inactive
same,Potency,TAB109,inactive
same,Potency,TAB113,inactive
same,Potency,TAB165,inactive
same,Potency,W2,inactive
same,outcome,CRL-7250,inactive
same,max response,HEK293,-9.72%
same,outcome,HaCat [1],inactive
same,max response,KB-3-1,15.7%
same,outcome,NIH3T3 [2],inactive
same,outcome,HACAT [3],inactive
same,outcome,MCC-13,inactive
same,outcome,MCC-26,inactive
same,outcome,MKL-1,inactive
same,outcome,MKL-2,inactive
same,outcome,NIH3T3 [4],inactive
same,outcome,UISO,inactive
same,outcome,WaGa,inactive
CCCCOC(=O)c1ccc(N)cc1,Potency,PC49,inactive
same,Potency,SC27B,inactive
same,Potency,TAB109,inactive
same,Potency,TAB113,inactive
same,Potency,TAB165,inactive
same,outcome,CRL-7250,inactive
same,max response,HEK293,4.63%
same,outcome,HaCat [1],inactive
same,max response,KB-3-1,0.229%
same,max response,NIH3T3 [2],-6.66%
same,outcome,HACAT [3],inactive
same,outcome,MCC-13,inactive
same,outcome,MCC-26,inactive
same,outcome,MKL-1,inactive
same,outcome,MKL-2,inactive
same,outcome,UISO,inactive
same,outcome,WaGa,inactive
